Data from the supplement of paper PMC11732987, “Enantioselective OTUD7B fragment discovery through chemoproteomics screening and high-throughput optimisation” (Communications Chemistry, 2025).

How the values were obtained:
Assay in all cases: log2 ratio of Biotin-Ahx-Ub-VS probe labelling (fragment/DMSO); higher = less target engagement (more negative = stronger competition), active = hit call of the paper (q ≤ 0.05, log2 ratio ≤ -1)
Conditions in all cases: compound concentration: 200 uM; treatment time: 3 h
USP34 = USP34 (UniProt Q70CQ2)
Chain of USP34 (Q70CQ2 whole entry, the tested form may be a part): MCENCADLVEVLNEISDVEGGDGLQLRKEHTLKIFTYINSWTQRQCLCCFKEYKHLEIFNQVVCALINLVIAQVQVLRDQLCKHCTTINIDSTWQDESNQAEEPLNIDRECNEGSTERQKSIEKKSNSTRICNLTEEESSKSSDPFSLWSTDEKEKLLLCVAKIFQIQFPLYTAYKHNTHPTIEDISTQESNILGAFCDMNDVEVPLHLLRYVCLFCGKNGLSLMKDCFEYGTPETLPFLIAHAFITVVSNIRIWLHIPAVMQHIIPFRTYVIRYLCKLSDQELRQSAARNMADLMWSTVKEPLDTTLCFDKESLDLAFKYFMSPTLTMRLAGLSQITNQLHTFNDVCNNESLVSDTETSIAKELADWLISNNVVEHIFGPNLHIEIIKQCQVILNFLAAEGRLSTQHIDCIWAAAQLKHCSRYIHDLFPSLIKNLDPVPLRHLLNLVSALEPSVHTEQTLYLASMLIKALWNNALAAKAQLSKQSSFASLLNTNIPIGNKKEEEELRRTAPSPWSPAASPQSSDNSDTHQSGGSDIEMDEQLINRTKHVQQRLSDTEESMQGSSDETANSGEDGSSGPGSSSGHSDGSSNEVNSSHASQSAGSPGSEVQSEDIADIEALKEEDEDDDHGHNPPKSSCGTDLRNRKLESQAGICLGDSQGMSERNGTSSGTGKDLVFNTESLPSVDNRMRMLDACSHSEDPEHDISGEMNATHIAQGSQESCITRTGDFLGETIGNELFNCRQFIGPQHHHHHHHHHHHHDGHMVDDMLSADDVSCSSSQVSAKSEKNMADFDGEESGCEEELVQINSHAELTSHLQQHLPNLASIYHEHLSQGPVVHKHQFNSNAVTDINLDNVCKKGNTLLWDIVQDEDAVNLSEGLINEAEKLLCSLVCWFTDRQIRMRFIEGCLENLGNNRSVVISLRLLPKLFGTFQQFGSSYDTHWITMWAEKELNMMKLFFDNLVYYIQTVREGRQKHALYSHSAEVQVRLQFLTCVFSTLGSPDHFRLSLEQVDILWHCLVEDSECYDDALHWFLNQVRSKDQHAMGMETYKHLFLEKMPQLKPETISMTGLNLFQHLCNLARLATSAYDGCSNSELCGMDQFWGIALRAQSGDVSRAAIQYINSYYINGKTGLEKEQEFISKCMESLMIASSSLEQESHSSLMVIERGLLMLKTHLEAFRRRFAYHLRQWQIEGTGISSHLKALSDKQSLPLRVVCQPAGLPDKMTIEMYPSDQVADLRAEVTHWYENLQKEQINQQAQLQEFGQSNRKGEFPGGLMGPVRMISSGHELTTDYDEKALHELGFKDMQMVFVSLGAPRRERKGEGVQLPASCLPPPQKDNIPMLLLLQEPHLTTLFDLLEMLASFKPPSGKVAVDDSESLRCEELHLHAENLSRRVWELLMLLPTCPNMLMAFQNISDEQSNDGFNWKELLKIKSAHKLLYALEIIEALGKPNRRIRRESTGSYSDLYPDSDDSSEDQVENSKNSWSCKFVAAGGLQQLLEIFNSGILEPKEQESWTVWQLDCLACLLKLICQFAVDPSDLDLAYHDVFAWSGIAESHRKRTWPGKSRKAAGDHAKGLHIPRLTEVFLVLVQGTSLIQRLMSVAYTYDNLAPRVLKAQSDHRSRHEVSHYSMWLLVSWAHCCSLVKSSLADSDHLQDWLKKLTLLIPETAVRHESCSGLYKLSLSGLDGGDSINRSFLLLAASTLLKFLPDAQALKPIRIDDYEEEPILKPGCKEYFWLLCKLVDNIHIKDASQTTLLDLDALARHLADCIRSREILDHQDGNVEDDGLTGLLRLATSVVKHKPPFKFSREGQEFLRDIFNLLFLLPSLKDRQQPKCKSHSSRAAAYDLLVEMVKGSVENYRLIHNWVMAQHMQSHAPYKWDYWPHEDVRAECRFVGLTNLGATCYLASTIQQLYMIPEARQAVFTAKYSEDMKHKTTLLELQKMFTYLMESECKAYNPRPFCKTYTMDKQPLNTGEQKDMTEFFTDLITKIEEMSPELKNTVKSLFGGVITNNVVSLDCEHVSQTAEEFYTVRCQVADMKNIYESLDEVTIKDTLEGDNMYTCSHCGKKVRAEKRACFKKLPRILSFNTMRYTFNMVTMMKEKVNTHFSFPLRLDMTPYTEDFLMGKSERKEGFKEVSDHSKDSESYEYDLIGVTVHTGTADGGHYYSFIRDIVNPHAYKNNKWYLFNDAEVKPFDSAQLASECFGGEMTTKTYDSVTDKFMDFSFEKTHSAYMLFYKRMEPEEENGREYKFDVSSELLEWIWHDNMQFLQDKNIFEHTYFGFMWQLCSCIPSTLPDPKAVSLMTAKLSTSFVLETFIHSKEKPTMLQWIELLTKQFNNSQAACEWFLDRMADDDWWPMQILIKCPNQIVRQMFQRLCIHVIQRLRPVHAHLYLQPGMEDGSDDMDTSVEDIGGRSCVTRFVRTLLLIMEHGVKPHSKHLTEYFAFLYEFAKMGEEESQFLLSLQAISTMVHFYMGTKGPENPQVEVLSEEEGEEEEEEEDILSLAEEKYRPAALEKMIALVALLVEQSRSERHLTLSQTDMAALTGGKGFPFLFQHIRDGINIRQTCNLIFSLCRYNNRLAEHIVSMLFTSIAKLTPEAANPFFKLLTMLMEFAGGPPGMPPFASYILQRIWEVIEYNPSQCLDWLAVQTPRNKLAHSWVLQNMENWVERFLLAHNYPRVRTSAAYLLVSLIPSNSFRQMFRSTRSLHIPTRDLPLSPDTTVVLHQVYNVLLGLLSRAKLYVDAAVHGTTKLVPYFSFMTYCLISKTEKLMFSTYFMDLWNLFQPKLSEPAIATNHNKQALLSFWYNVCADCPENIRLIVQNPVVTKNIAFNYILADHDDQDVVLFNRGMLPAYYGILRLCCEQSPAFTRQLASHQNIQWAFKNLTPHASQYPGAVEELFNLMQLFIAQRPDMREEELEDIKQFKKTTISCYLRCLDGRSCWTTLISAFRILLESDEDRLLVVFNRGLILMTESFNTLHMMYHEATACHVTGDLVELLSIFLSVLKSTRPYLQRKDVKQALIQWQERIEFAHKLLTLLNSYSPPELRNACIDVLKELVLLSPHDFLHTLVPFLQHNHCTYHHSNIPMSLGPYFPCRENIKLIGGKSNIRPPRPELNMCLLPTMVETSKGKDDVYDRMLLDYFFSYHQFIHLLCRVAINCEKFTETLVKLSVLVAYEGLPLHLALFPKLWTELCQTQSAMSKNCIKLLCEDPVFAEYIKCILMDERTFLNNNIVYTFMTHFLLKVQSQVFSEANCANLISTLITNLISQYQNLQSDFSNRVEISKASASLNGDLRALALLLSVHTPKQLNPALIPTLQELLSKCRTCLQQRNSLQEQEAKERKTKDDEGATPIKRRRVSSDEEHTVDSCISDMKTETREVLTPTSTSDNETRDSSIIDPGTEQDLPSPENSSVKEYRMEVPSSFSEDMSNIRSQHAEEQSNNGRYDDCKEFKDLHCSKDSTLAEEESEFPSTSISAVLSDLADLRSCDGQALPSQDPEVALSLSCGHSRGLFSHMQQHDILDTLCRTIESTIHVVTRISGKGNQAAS
Outline: (§1)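 Using Biotin-Ahx-Ub-VS at 0.5 µM final for 1 h, DUBs were labelled in HEK293T lysate (495 µg per sample) that had first been treated in triplicate with fragment at 200 µM or vehicle for 3 h. NeutrAvidin enrichment, LysC and trypsin digestion and diaPASEF LC-MS/MS followed. Spectronaut label-free quantities were global-median-normalised. Values are average log2 fragment/vehicle ratios by unpaired t-test, using proteins with ≥2 unique peptides.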

USP36 = target: T1, USP36 (UniProt Q9P275)
T1 sequence (whole entry): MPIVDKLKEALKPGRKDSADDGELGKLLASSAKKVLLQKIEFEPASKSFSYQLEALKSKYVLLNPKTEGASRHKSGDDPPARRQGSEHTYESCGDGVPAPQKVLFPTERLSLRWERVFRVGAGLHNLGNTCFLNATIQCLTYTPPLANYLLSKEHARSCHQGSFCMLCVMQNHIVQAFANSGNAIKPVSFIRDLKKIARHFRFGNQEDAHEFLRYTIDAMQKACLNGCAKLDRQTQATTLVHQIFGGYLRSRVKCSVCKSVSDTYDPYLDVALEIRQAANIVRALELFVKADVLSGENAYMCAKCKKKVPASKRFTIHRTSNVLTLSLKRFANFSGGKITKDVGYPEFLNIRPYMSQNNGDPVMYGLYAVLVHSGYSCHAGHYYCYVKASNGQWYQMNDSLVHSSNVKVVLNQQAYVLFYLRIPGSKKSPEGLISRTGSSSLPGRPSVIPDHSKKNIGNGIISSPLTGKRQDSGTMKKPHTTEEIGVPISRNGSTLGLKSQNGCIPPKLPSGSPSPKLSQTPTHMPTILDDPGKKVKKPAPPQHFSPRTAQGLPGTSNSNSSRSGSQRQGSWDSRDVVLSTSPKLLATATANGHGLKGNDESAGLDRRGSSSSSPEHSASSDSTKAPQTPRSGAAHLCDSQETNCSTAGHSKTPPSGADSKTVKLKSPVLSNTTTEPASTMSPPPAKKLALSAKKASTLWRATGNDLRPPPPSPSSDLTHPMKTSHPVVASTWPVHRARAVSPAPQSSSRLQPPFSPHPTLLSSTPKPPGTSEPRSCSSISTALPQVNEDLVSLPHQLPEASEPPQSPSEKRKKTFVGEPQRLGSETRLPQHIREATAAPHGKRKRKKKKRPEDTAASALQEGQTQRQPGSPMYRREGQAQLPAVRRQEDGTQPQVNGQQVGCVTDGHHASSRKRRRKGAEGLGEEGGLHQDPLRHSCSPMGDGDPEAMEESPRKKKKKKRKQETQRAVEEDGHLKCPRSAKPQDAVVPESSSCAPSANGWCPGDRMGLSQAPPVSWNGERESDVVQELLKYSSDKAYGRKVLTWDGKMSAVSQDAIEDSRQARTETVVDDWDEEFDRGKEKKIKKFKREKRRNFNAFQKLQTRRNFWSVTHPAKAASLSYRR
Outline: as §1

USP38 = target: T2, USP38 (UniProt Q8NB14)
T2 sequence (whole entry): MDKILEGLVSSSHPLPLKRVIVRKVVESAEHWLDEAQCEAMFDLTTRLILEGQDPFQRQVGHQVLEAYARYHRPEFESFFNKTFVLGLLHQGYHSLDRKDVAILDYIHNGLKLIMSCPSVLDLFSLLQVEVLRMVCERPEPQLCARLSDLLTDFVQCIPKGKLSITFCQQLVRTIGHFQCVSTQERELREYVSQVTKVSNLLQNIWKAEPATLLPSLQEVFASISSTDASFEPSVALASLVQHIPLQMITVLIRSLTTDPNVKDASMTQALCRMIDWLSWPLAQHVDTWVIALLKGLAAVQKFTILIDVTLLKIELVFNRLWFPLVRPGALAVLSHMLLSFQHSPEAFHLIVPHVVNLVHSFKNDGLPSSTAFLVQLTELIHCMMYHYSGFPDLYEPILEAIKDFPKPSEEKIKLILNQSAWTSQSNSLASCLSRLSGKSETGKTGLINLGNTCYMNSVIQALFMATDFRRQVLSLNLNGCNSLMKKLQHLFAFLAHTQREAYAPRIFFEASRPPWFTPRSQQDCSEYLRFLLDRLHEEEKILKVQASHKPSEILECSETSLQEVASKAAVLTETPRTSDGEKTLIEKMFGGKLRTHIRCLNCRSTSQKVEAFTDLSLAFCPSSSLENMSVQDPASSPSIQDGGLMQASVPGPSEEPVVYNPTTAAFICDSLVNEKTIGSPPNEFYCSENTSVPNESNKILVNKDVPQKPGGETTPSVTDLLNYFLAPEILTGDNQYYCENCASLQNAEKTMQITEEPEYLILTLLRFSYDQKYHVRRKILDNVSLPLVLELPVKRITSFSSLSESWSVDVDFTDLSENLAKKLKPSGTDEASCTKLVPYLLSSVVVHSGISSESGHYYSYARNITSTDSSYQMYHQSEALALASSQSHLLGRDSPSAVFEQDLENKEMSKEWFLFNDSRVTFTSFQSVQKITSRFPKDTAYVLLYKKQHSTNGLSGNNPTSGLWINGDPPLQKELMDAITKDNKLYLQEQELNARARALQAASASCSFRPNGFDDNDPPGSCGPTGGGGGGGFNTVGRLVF
Outline: as §1

USP39 = target: T3, USP39 (UniProt Q53GS9)
T3 sequence (whole entry): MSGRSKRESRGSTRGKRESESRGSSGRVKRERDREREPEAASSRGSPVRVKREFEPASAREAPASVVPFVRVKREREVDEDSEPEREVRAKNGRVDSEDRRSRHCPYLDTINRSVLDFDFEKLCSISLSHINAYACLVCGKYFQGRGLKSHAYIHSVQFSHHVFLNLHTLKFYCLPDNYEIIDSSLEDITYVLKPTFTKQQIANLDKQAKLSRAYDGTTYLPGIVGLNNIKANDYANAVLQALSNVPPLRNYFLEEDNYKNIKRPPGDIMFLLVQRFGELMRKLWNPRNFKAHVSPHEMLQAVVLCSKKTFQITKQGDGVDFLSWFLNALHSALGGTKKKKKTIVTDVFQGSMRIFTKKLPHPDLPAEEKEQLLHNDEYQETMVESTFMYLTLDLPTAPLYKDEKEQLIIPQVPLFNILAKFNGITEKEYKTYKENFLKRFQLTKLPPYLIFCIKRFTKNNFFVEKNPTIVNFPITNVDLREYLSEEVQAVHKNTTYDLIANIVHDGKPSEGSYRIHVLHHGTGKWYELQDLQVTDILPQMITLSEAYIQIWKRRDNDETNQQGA
Outline: as §1

USP4 = target: T4, USP4 (UniProt Q13107)
T4 sequence (whole entry): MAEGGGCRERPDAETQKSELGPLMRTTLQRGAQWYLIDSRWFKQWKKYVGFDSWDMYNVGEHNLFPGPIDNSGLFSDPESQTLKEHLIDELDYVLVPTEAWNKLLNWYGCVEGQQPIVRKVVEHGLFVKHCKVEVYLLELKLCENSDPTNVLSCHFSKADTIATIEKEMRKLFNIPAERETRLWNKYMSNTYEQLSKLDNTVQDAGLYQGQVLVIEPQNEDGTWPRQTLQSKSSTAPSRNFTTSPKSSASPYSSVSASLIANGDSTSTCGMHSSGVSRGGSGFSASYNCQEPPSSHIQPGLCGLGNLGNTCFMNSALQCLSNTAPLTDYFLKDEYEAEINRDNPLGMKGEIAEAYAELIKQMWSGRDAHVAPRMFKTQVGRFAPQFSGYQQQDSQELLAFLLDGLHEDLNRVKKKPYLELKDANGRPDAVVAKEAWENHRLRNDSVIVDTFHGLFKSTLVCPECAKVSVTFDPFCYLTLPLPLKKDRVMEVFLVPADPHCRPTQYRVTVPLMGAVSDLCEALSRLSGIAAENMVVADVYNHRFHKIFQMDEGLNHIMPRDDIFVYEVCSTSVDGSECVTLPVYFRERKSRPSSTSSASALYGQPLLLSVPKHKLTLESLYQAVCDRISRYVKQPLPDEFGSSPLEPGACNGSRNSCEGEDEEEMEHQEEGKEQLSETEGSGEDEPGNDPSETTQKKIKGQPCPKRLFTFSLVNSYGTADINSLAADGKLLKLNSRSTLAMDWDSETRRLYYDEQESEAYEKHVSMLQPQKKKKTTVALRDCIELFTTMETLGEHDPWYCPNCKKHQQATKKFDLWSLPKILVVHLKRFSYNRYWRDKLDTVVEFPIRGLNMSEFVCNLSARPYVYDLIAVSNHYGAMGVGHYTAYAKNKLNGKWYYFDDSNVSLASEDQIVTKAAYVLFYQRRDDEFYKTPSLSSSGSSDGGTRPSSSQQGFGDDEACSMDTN
Outline: as §1

Measured: log2 ratio of Biotin-Ahx-Ub-VS probe labelling

O=C(CCl)NCCC1=CCCCC1
inactive: USP34 0.0934 | USP36 -0.119 | USP38 -0.0475 | USP39 0.131 | USP4 0.0999
